# Reference: the OligoGym collection
# Key:
# Assay in all cases: pooled miR-30 sensor sort-seq; sequence = guide strand
# Conditions in all cases: shRNA
# NPR1 = molecular target: NPR1
# NPEPL1 = molecular target: NPEPL1
# NPSR1 = molecular target: NPSR1
# NPC1L1 = molecular target: NPC1L1
# NR4A3 = molecular target: NR4A3
# NRGN = molecular target: NRGN
# NR3C1 = molecular target: NR3C1
# NTRK3 = molecular target: NTRK3
# NUP54 = molecular target: NUP54
# ODF3L1 = molecular target: ODF3L1
# OTP = molecular target: OTP
# P2RY6 = molecular target: P2RY6
# PARP11 = molecular target: PARP11
# PCDH11X = molecular target: PCDH11X
# PATL1 = molecular target: PATL1
sequence,measurement,setting,value
TTAGACTCCATTCTTGAGGCTG,sensor-assay potency score (higher = more potent),NPR1,0.316
TCGCTCACCAGCATGCACCGGT,sensor-assay potency score (higher = more potent),NPEPL1,-0.443
TTCGGTTCCACATCCGCTGAGT,sensor-assay potency score (higher = more potent),NPR1,0.0187
TTGCAAGCATAGGACACGCCAT,sensor-assay potency score (higher = more potent),NPEPL1,-0.766
TACCCTTCCAGTTCTCTCGTTG,sensor-assay potency score (higher = more potent),NPSR1,0.107
TTGTGTAAGGCTCACTCTGGGC,sensor-assay potency score (higher = more potent),NPC1L1,-1.01
TTGAAGTACATGGAGGTGCTGG,sensor-assay potency score (higher = more potent),NR4A3,-0.481
TGGTCTTTTAAACTGCTTGTGA,sensor-assay potency score (higher = more potent),NR4A3,-0.937
TAGAATGTCGTCGTCCGGCTTG,sensor-assay potency score (higher = more potent),NRGN,-0.236
TATCTGTACGGACAACTTCTTT,sensor-assay potency score (higher = more potent),NR4A3,-1
TATCTTCTTCCGCGCCATGTGG,sensor-assay potency score (higher = more potent),NRGN,-1.11
TCTTGTTGCATAGCTCTTCGAC,sensor-assay potency score (higher = more potent),NR4A3,-0.437
TTAAAGGAGTAGTAGAAGGAAC,sensor-assay potency score (higher = more potent),NPSR1,-1.01
TTCATCTATCAACAGGTCTGAT,sensor-assay potency score (higher = more potent),NR3C1,-0.68
TCCAACACTGAGACACTTCTGA,sensor-assay potency score (higher = more potent),NR4A3,-0.139
TGTCTAGAATGTCGTCGTCCGG,sensor-assay potency score (higher = more potent),NRGN,-1.75
TTTGAGATGAGTCCTCGGTTAT,sensor-assay potency score (higher = more potent),NPSR1,-1.18
TAATGTCTGATCTTCTTTGGGG,sensor-assay potency score (higher = more potent),NR4A3,0.115
ATCGACAGTACTGACATCGGTT,sensor-assay potency score (higher = more potent),NR4A3,-0.324
TTTATCTTCTTCCGCGCCATGT,sensor-assay potency score (higher = more potent),NRGN,-1.14
TCTTTATCTTCTTCCGCGCCAT,sensor-assay potency score (higher = more potent),NRGN,-0.595
TTACATTGGTCGTACATGCAGG,sensor-assay potency score (higher = more potent),NR3C1,-0.108
TAGAGCAGCACAACCTGCAAAT,sensor-assay potency score (higher = more potent),NPSR1,-0.941
TTTGCATAAACAAGAGAGCTGG,sensor-assay potency score (higher = more potent),NRGN,-0.297
TTTAGCTGCGCACAGAACGAAA,sensor-assay potency score (higher = more potent),NRGN,-1.54
TTTGCCTTTGAGATGAGTCCTC,sensor-assay potency score (higher = more potent),NPSR1,0.0754
TAAACTGCTTGTGATCTTGTTG,sensor-assay potency score (higher = more potent),NR4A3,-0.255
TTGCATAAACAAGAGAGCTGGA,sensor-assay potency score (higher = more potent),NRGN,0.0661
TAAGTAATGTCTGATCTTCTTT,sensor-assay potency score (higher = more potent),NR4A3,-0.546
TAGGGTTTTATAGAAGTCCATC,sensor-assay potency score (higher = more potent),NR3C1,-1.08
TTTTCTTCGAATTTTATCGATG,sensor-assay potency score (higher = more potent),NR3C1,-1.06
TCGTCGTCCGGCTTGGAGCAGG,sensor-assay potency score (higher = more potent),NRGN,-0.878
TATTGTTCACATTCCAACCCAG,sensor-assay potency score (higher = more potent),NRGN,-0.138
TTGAGCGTAGTCATGATCCTCC,sensor-assay potency score (higher = more potent),NR3C1,0.514
TGAATCGCCAATTAATATCTGT,sensor-assay potency score (higher = more potent),NPSR1,-0.0374
TTCACCTACAGCTACAGTCAGG,sensor-assay potency score (higher = more potent),NR3C1,-1.07
TCTAGAATGTCGTCGTCCGGCT,sensor-assay potency score (higher = more potent),NRGN,-0.833
TTGAAGAAAACTTTACAGCTTC,sensor-assay potency score (higher = more potent),NR3C1,0.56
TAGAAAAAACTGTTCGACCAGG,sensor-assay potency score (higher = more potent),NR3C1,-0.371
TAGAATATTGACACACTTGAAT,sensor-assay potency score (higher = more potent),NR3C1,-0.527
TTTTTCTGCACTGTTCTCTTGA,sensor-assay potency score (higher = more potent),NR4A3,0.598
TTCAGGTTCAATAACCTCCAAC,sensor-assay potency score (higher = more potent),NR3C1,-0.915
TTGACAAAACCAGATCTCCATT,sensor-assay potency score (higher = more potent),NR3C1,-1.1
TGACTTATTATTGACAACGAAG,sensor-assay potency score (higher = more potent),NR3C1,-1.46
TTGCATAGCTCTTCGACTCTCT,sensor-assay potency score (higher = more potent),NR4A3,0.177
TTTCTTTAAGTGAGTGTGCTTG,sensor-assay potency score (higher = more potent),NRGN,-0.361
TTCATTCCAAATTTGGACCGTC,sensor-assay potency score (higher = more potent),NTRK3,0.838
TTGATCTCAGTCTTGCTGCAGA,sensor-assay potency score (higher = more potent),NTRK3,0.132
ATAAATAACAACTTCTGTCTGA,sensor-assay potency score (higher = more potent),NUP54,1.09
ACATCCTCCTTGTAGAACCAGT,sensor-assay potency score (higher = more potent),ODF3L1,-1.04
TAGCAGGGAGCAGCTCGGCTGA,sensor-assay potency score (higher = more potent),ODF3L1,-1.48
TGTCCCTTGAACACGTCCGTGT,sensor-assay potency score (higher = more potent),OTP,-0.222
TTTCTGTAGGAGCTCATGTGGT,sensor-assay potency score (higher = more potent),P2RY6,-1.02
TAGCGCTGGAAGCTGATGCAGG,sensor-assay potency score (higher = more potent),P2RY6,-0.775
TTGCGATCCATCGTCTTCCCAA,sensor-assay potency score (higher = more potent),PARP11,-0.797
TGTATCAGTAACACTCACTTGC,sensor-assay potency score (higher = more potent),PCDH11X,0.683
TAAAGCTTCCTTGACCACCGAG,sensor-assay potency score (higher = more potent),PARP11,0.0153
TAGCAGGGTCTGAACTCTGTAG,sensor-assay potency score (higher = more potent),PATL1,-0.715
TTTCTCAATTATAACAAGGGTT,sensor-assay potency score (higher = more potent),PATL1,-0.533
TATAAATTCACATAGCTCCCGT,sensor-assay potency score (higher = more potent),PARP11,0.0491
